According to PubChem BioAssay AID1240 (Sanford-Burnham Center for Chemical Genomics, 2008):
Screen size: about 50,000 compounds; about 800 (1.6%) showed an effect of 50% or more. The entries come from a sample that favours strong results as a whole.

These molecules were tested against Bcl-2-like protein 10 (Homo sapiens) (UniProt Q9HD36) (assay: TR3 peptide-Bcl-B binding displacers, biochemical primary FP assay, phenotype converters (AID 1240;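 note: 0% = Bcl-B with tracer peptide and DMSO and 100% = tracer peptide lacking Bcl-B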)). Settings: GST-Bcl-B / FITC-TR3 peptide fluorescence polarization; stronger effect = higher value; compound at 3.75 mg/L.
Sequence of Bcl-2-like protein 10 (Homo sapiens) (Q9HD36 whole entry, looked up): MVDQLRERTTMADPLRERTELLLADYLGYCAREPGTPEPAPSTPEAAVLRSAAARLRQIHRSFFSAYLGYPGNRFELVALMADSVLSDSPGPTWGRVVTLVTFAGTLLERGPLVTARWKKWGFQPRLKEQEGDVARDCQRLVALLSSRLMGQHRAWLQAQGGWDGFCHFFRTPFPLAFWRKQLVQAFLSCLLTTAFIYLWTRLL
For COc1ccc(OC)c(N(CC(=O)N/N=C/c2ccc(OC3CSC3)cc2)S(=O)(=O)c2ccccc2)c1, the displacement was 7.5%.
In the case of O=C1c2ccc(Oc3ccc([N+](=O)[O-])cc3)cc2C(=O)N1c1cccc(-c2nc3ccccc3o2)c1, the displacement is reported as -3.8%.
CCC1S/C(=N/N=C/c2ccc3c(c2)OCO3)NC1=O (stereo unspecified) showed a displacement of -13.8%.
For COc1ccc(S(=O)(=O)N(CC(=O)N[C@@H]2CCCC[C@H]2O)c2ccc(C)cc2)cc1OC, the displacement was 0.1%.
In the case of CCn1c(O)c(/C=N/N=C/c2ccccc2)c2ccc(C3=NNC(=O)CC3)cc21, the displacement is reported as 119%.
Molecule O=C1C(=O)N(c2cccc(Br)c2)C(c2ccccc2)/C1=C(/O)c1ccccc1 (stereo unspecified) has a displacement of 12%.
Work on CCOc1ccc(Br)cc1C=Nc1c(C)n(C)n(-c2ccccc2)c1=O yielded a displacement of -1.8%.
For O=C(N1CCCCC1)C12CC3CCC(CC(C3)C1)C2, the displacement was 6.3%.
CCOc1ccccc1NC(=O)CN1C(=O)/C(=C/c2cccc(Br)c2)SC1=S gave a displacement of 78.7%.
In the case of CCCOc1cccc(C(=O)Nc2ccc(F)c([N+](=O)[O-])c2)c1, the displacement is reported as 13.4%.
COC(=O)C1=C(C)N=c2s/c(=C/c3ccc(F)cc3)c(=O)n2C1c1ccc(OC)cc1 (stereo unspecified) gave a displacement of 5.7%.
CC(=NCc1ccccc1)c1c(C)[nH]n(-c2nc3ccccc3s2)c1=O gave a displacement of 12.2%.
O=C(NNC(=O)c1ccc2c(c1)OCO2)NC1CCCCC1 showed a displacement of 10.1%.
COc1ccc(/C(C)=N/NC(=O)CN(c2ccc(C)cc2)S(=O)(=O)c2ccccc2)cc1OC showed a displacement of 3.8%.
Molecule CCOc1ccc(/C=C2\SC(=S)N(CCC(=O)N3CCOCC3)C2=O)cc1 has a displacement of 100%.
With O=[N+]([O-])c1cnc(-c2ccccc2)nc1 the displacement was -3.2%.
COc1cc(/C=C(\C#N)c2ccc([N+](=O)[O-])cc2)c(OC)cc1Br showed a displacement of 14.7%.
Work on Cc1no[n+]([O-])c1COc1ccccc1/C=C1\N=C(c2ccccc2)OC1=O yielded a displacement of -3.2%.
With COc1ccccc1/C=C1\SC(=S)N(CCC(=O)NNC(=O)c2ccccc2O)C1=O the displacement was 14.7%.
CN1C(=O)/C(=C\c2ccc(OCc3cccc4ccccc34)cc2)SC1=S was tested, and the displacement was -0.8%.
O=CN1CCN(c2nc(-c3ccccc3)c3cc(Cl)ccc3n2)CC1 was tested, and the displacement was 113%.
Molecule CN(C)c1ccc(/C=C(/C#N)C(=O)Nc2cccc(Br)c2)cc1 has a displacement of 53.8%.
Molecule Cc1cccnc1NC(=O)Nc1ccc(F)cc1 has a displacement of 0.2%.
With COc1ccc(/C=C2/SC(=O)N(CC(=O)Nc3ccc(C)c(C)c3)C2=O)cc1OC the displacement was 67%.
For COc1ccc(C2=C/C(=C/c3ccc(OC)cc3OC)C(=O)O2)cc1, the displacement was 144%.
In the case of CC1(C)Oc2ccc3ccc(=O)oc3c2/C(=C/N2CCOCC2)C1=O, the displacement is reported as -5.9%.
In the case of COc1ccc(N2C(=O)/C(=C/c3ccc(-c4ccc(C(=O)O)cc4)o3)C(=O)NC2=S)cc1, the displacement is reported as -28.2%.
N#CC(C#N)=Cc1ccc(-c2ccc3c(c2)COC3=O)o1 was tested, and the displacement was 109%.
COc1cccc(C2NC(=S)NC(C)=C2C(=O)Nc2cccc(Cl)c2)c1 (stereo unspecified) was tested, and the displacement was -14%.
O=C(Oc1ccc2ccccc2c1)c1cc([N+](=O)[O-])ccc1Cl was tested, and the displacement was -0.9%.
In the case of COc1cccc(CN2CCN(Cc3cccnc3)CC2)c1, the displacement is reported as -13.5%.
With COc1nccc(NCc2ccccc2)c1C#N the displacement was -12.3%.
In the case of CCOc1ccc(C(=O)Nc2cccc3nsnc23)cc1Cl, the displacement is reported as 30.9%.
C=CCOc1ccc(/C=C/C(=O)c2ccc(Cl)cc2)cc1 gave a displacement of -2.1%.
With CC(=O)C1=C(O)C(=O)N(CCN2CCNCC2)C1c1cccc(F)c1 (stereo unspecified) the displacement was -17.2%.
CCc1cc2c(=O)c(-c3nc4ccccc4s3)coc2c(CN(C)C)c1O showed a displacement of -15%.
Molecule O=C1OC(c2ccccc2I)=N/C1=C\c1cccc([N+](=O)[O-])c1 has a displacement of -4%.
Molecule Cc1cc(C)c2nc3s/c(=C\c4ccc([N+](=O)[O-])cc4)c(=O)n3c2c1 has a displacement of -6.3%.
Work on NS(=O)(=O)c1ccc(N/C=C/C(=O)c2ccc(Cl)c(Cl)c2)cc1 yielded a displacement of 4.8%.
CCOC(=O)C1=C(C)N=c2s/c(=C\c3cn(C)c4ccccc34)c(=O)n2C1c1cccs1 (stereo unspecified) gave a displacement of 11.5%.
CC(=O)Oc1ccccc1/C=C1\C=C(c2ccc(Cl)cc2)OC1=O gave a displacement of 108%.
Cc1ccc(CN2CCN(/N=C/c3ccc(C(=O)O)cc3)CC2)cc1 showed a displacement of 16.4%.
CCOC(=O)C1=C(O)/C(=C/c2ccc(F)cc2)SC1=Nc1ccccc1 showed a displacement of -10.3%.
With COc1ccc(/C=C2/SC(=Nc3ccc(O)cc3)NC2=O)cc1 the displacement was -15.9%.
In the case of COc1ccc(/C(O)=C/c2nc3ccccc3[nH]c2=O)cc1, the displacement is reported as 6.8%.
CCOC(=O)C1=C(C)N=c2s/c(=C\C=C\c3ccco3)c(=O)n2C1c1ccc(OC)cc1 (stereo unspecified) showed a displacement of 63.9%.
Work on O=C(c1ccc2nc3c4ccccc4c4ccccc4c3nc2c1)N1CCOCC1 yielded a displacement of 18.3%.
With CCCCN1C(=O)/C(=C\c2ccc(N(CC)CC)cc2)SC1=S the displacement was -18.9%.
Cc1cc(=O)n2cc(Br)ccc2n1 was tested, and the displacement was 0.1%.
With CCOc1cc(/C=C2\SC(=S)N(CCS(=O)(=O)O)C2=O)ccc1O the displacement was -60.3%.
With COC(=O)c1sc2nc(-c3ccccc3)nc(N3CCOCC3)c2c1C the displacement was 47.3%.
Cc1cc(C=C2C(=O)c3ccccc3C2=O)c(C)n1-c1cccnc1 was tested, and the displacement was -15.5%.
In the case of Cc1cc(C=C2C(=O)c3ccccc3C2=O)c(-c2ccccc2)n1-c1ccccc1, the displacement is reported as 68%.
O=C(Nc1c(C(=O)N2CCOCC2)cnn1-c1ccccc1)c1cccs1 gave a displacement of 12.5%.
With CCc1ccccc1NC(=O)c1c(NC(=O)c2ccccc2)sc2c1CCC2 the displacement was -15.6%.
COc1ccc(-c2nc(=S)c3c(n2Cc2ccccc2)CCCC3)cc1 gave a displacement of 10.1%.
In the case of COC(=O)c1ccc(C(=O)OC)c(NC(=O)COc2ccccc2[N+](=O)[O-])c1, the displacement is reported as 66.9%.
Molecule Cc1ccc(NC(=O)/C=C/c2ccccc2)cc1 has a displacement of -3.5%.
CCOc1ccc(/C=C2\N=C(c3ccccc3F)OC2=O)cc1 showed a displacement of 11%.
In the case of NC(=O)c1cccc(N=Cc2c(O)ccc3ccccc23)c1, the displacement is reported as -0.3%.
Molecule Cc1cccc(N2C(=O)NC(=O)/C(=C/c3ccc(-c4ccc(C(=O)O)cc4)o3)C2=O)c1 has a displacement of -58.8%.
For Cc1ccc(C(=O)Nc2ccc(S(=O)(=O)N3CCc4ccccc43)cc2)cc1, the displacement was 1.6%.
With O=C(NC(=S)Nc1ccccc1)c1ccccc1 the displacement was 4.7%.
O=C(NCc1ccc2c(c1)OCO2)c1ccccc1F showed a displacement of 14.1%.
N#C/C(=C\c1cn(CC(=O)Nc2ccccc2)c2ccccc12)C(=O)Nc1ccc(F)cc1 gave a displacement of -30.3%.
Molecule NC(=O)COc1ccc(/C=N/NS(=O)(=O)c2ccccc2)cc1 has a displacement of 0.2%.
For Cc1cc(Br)ccc1NC(=O)c1ccc(C)c([N+](=O)[O-])c1, the displacement was 8.6%.
COC(=O)c1cnn2c1NC(c1ccccc1)CC2C(F)(F)F (stereo unspecified) gave a displacement of 6.5%.
CCN(CC)c1ccc(/C=N/NS(C)(=O)=O)cc1 was tested, and the displacement was 7.3%.
Molecule O=C(CSc1nnc(-c2ccncc2)n1-c1ccccc1)c1ccc(F)cc1 has a displacement of -2.7%.
In the case of COc1cc(/C=C2/SC(=S)N(Cc3ccccc3)C2=O)cc(Cl)c1OCc1ccccc1, the displacement is reported as 12.4%.
With O=C1c2cccc([N+](=O)[O-])c2C(=O)N1c1ccncc1 the displacement was -2.3%.
O=C(/C=C/c1ccco1)Nc1ccc(-c2nc3ncccc3o2)cc1 showed a displacement of -8.2%.
Work on CCOc1cc(C2C(C(=O)OC)=C(C)NC(C)=C2C(=O)OC)ccc1O yielded a displacement of 0.1%.
COc1ccc(C=C2C(=O)c3ccccc3C2=O)c(O)c1 was tested, and the displacement was 18.4%.
With Cc1ccc(C)c(S(=O)(=O)Nc2ccc(Cl)cc2)c1 the displacement was 9%.
COc1cc(/C=C(\C#N)c2nc3ccccc3[nH]2)c(Br)cc1O was tested, and the displacement was -96.8%.
Molecule O=C(Nc1ccc(Cl)c(C(F)(F)F)c1)c1cccs1 has a displacement of -5.7%.
For O=C(Nc1cccc(-c2nc3cc(Cl)ccc3o2)c1)c1cccc([N+](=O)[O-])c1, the displacement was -3.3%.
For COC(=O)C1=C(C)N(c2cccc(C)c2)C(=O)/C1=C\c1ccc(C(=O)O)cc1, the displacement was 6.9%.
For COc1ccc(Cc2noc(-c3ccccc3C)n2)cc1, the displacement was -6.7%.
With Cc1ccc(N2CCCCC2)c2c1C(=O)c1ccccc1C2=O the displacement was 1.1%.
CC(C)c1ccc(N2C(=O)NC(=O)/C(=C/c3cn(C)c4ccccc34)C2=O)cc1 was tested, and the displacement was 145%.
In the case of CCn1cc(/C=C2/C(=O)NN(c3ccccc3)C2=O)c2ccccc21, the displacement is reported as 13.1%.
For O=C(CSc1ncn[nH]1)c1ccc(Br)cc1, the displacement was 8.5%.
In the case of CCN(CC)c1ccc(/C=C2\SC(=S)N(CCc3ccccc3)C2=O)cc1, the displacement is reported as 86%.
CC(C)C(=O)Nc1cc(C(F)(F)F)cc(C(F)(F)F)c1 was tested, and the displacement was -2.9%.
In the case of O=C1NC(=S)N/C1=C/c1ccc(-c2cccc(Br)c2)o1, the displacement is reported as 15.5%.
With CN1CCc2c(sc3c2C(=O)NC(c2ccc4ccccc4c2)N3)C1 (stereo unspecified) the displacement was 83%.
With CCCCCCCNC1CC(=O)N(c2ccc(Br)cc2)C1=O (stereo unspecified) the displacement was 1.7%.
Molecule COc1ccc(C(=O)Oc2ccc(/C=C3\SC(N)=NC3=O)cc2)cc1 has a displacement of 10.1%.
CC1=C(C(=O)OC(C)C)C(c2ccccc2)N2C(=O)CCSC2=N1 (stereo unspecified) was tested, and the displacement was 61.6%.
N/C(=N\OC(=O)c1ccc(Cl)c([N+](=O)[O-])c1)c1ccccc1 showed a displacement of -3.2%.
With O=C1c2ccccc2-c2onc3ccc(Nc4cccc([N+](=O)[O-])c4)c1c23 the displacement was 24.2%.
CC(=O)c1ccc(NC(=O)c2ccoc2C)cc1 showed a displacement of 94%.
COc1cc(/C=C2\SC(N)=NC2=O)cc(Br)c1OCc1cccc2ccccc12 was tested, and the displacement was -62.1%.
O=[N+]([O-])c1ccc(-c2noc(-c3ccccc3Br)n2)cc1 gave a displacement of 4.3%.
O=C(Cn1c2ccccc2c(=O)c2ccccc21)N/N=C/c1cc([N+](=O)[O-])ccc1N1CCCC1 gave a displacement of 73.6%.
COC(=O)c1cccc(N2C(=O)C=CC2=O)c1 showed a displacement of 1%.
CCOC(=O)c1cc(CC)sc1NC(=O)c1cc([N+](=O)[O-])ccc1N1CCN(CC)CC1 showed a displacement of -2.3%.
COc1ccc(/C=C2\C(=O)NC(=O)N(c3ccc(F)cc3)C2=O)cc1OC showed a displacement of -27.7%.
For COc1cc(/C=C2\SC(=S)N(CC(C)C)C2=O)ccc1O, the displacement was 91.5%.
C=CCn1c(O)c(/C=C2\C=Nc3ccccc32)c(=O)[nH]c1=S showed a displacement of -2.9%.
COc1ccc(NC(=O)C/C(C)=N/NC(=O)c2cnccn2)cc1 gave a displacement of -21.6%.
C=CCN1C(=O)/C(=C\c2cn(Cc3ccc([N+](=O)[O-])cc3)c3ccccc23)C(=O)NC1=S was tested, and the displacement was 87.4%.
Molecule CCC12C(=O)C(CC)(C(c3ccccc3)=C1c1ccccc1)C1C(=O)N(c3ccccc3[N+](=O)[O-])C(=O)C12 (stereo unspecified) has a displacement of 2%.
